Among the data in ChEMBL document CHEMBL4513216, “Probing the Open Global Health Chemical Diversity Library for Multistage-Active Starting Points for Next-Generation Antimalarials” (ACS Infect Dis, 2020) are INHIBITION values, retold here.

Hit rate of the full screen: of about 68,000 compounds, about 2,700 (4%) showed an effect of 50% or more. The sample as a whole holds a higher share of strong results than the screen did.

The subject of the experiment is Plasmodium berghei. In words: Screen against P. berghei liver stage (PbLuc), transformed with Luciferase, at 2uM. Conditions: tested at 2 uM. Format: functional, HepG2.
`Cc1nc(C)n(CC2CN(CCCc3ccccc3)CCO2)n1` (stereo not drawn): the INHIBITION is given as 40.72%.
On to `O=C(NCc1n[nH]c2c1CCCCC2)c1cnn2c1CCCC2`, for which the INHIBITION is -23.38%.
The result for `Cc1ccc(C(=O)N2CCO[C@H]3[C@H](OCc4ccccn4)CC[C@@H]32)o1` reads 30.96%.
As for `O=C(NCC1CC1)C1CN(Cc2cccs2)Cc2ccnn2C1` (stereo not drawn), the INHIBITION amounted to 23.53%.
Regarding `COC(=O)C1CCN(C(=O)Cn2ccc(-c3ccccc3)n2)CC1`, the INHIBITION was -7.16%.
Consider `COc1nc2ccn(CCc3cnccn3)c(=O)c2cc1C#N`, for which the INHIBITION is -32.52%.
Consider `Cc1ccc(CN(CCCn2ccnc2)Cc2ccccc2O)s1`, for which the INHIBITION was -43.99%.
In the case of `Cc1cnc(NC2CCc3c(ccc(=O)n3C)C2)nc1` (stereo not drawn), the INHIBITION turned out to be 58.93%.
Turning to `Cc1nn(C)c(C)c1C1SCC(=O)Nc2c1c(O)nn2C(C)C` (stereo not drawn), the INHIBITION was 4.89%.
As for `NC(=O)CN1CC2(CCC1=O)CCN(Cc1ccc(Cl)c(F)c1)CC2`, the figure is 23.63%.
As for `COc1ccc(C(=O)C2CCCN(Cc3cc(C)n[nH]3)C2)c(OC)c1` (stereo not drawn), the INHIBITION was 15.08%.
For `Cc1cccc(CN2C[C@@H]3COC[C@]3(COCC(=O)N(C)C)C2)n1`, the INHIBITION is reported as 27.52%.
On to `Cc1ncc(CNC(C)(C)CO)c2cc(C(=O)c3ccc(Br)cc3)oc12`, for which the INHIBITION is reported as 61.06%.
`CC(C)=CCN1CCN(C(=O)COc2ccccc2)[C@H]2CS(=O)(=O)C[C@H]21`: the INHIBITION was 41.68%.
Regarding `O=C(c1ccnn1COc1ccc(Cl)cc1)N1CCOCC1`, the INHIBITION was 8.56%.
As to `N#Cc1c(N2CCN(CC3CCOC3)CC2)nc2ccccn12` (stereo not drawn), the INHIBITION is 83.18%.
As for `CN1CCN(c2ccc(F)cc2NC(=O)NCC[S+](C)[O-])CC1` (stereo not drawn), the figure is 17.98%; as for `CC(C)c1nnc(NC(=O)CSCc2cc(=O)n3ccccc3n2)s1`, 1.87%.
`O=C(c1cccc(Cl)c1)N1CC[C@H]2[C@H]1CCN2CC1CCOCC1`: the INHIBITION is 49.03%.
As to `CCc1cc(C(=O)N2Cc3ccccc3OC3(CCOCC3)C2)on1`, the INHIBITION is reported as 14.05%.
For `COCc1nc(C(=O)NS(=O)(=O)c2c(C)c(C)cc(C)c2C)cs1`, the INHIBITION was found to be 18.85%.
On to `Cc1nn(C)cc1C1=NS(=O)(=O)N(C)C(C(=O)Nc2ccc(Cl)cc2)=C1`, for which the INHIBITION is -13.02%.
In the case of `O=C(c1[nH]nc2c1CCCC2)N1CCC(OCCN2CCCCC2)C1` (stereo not drawn), the INHIBITION is reported as 8.14%.
Consider `CN(C)S(=O)(=O)N1CCC2(COCc3cnc(-c4cccnc4)nc32)C1` (stereo not drawn), for which the INHIBITION is given as 19.51%.
`CCC(=O)c1ccc(OCC(=O)NC(C)c2nnc(C)[nH]2)cc1` (stereo not drawn): the INHIBITION is reported as -20.29%.
Consider `CN(C)CCOCc1cncc2c1CCN(Cc1ccccn1)C2`, for which the INHIBITION is 56.21%.
As for `Cc1nc2cc(O)nn2c(C)c1CCC(=O)N(C)CCC(C)C`, the INHIBITION is given as 65.38%.
For the compound `CN(C(=O)c1ccc[nH]1)C1CCC(NC(=O)OC(C)(C)C)CC1` (stereo not drawn), the INHIBITION stood at 48.21%.
As to `CCC(=O)Nc1cccc(OCC(=O)N(C)Cc2ccon2)c1`, the INHIBITION is given as 19.91%.
Turning to `Cc1ccc(CNC(CN2CCN(C)CC2)c2ccccc2)cc1` (stereo not drawn), the INHIBITION is -10.6%.
Take `O=C(Cc1ccc(O)c(F)c1)N1CCN(CC2CC2)[C@@H]2CS(=O)(=O)C[C@@H]21`: the INHIBITION stood at 30.42%.
Turning to `Cn1ccnc1-c1cn(CCCc2csc(N)n2)nn1`, the INHIBITION is given as -21.39%.
Regarding `Cc1cc(C)c(C(=O)N2CCCC(O)(CN3CCCC3)C2)cc1C` (stereo not drawn), the INHIBITION was 79.79%.
As to `CC(=O)Nc1ccc(C(=O)N(C)Cc2cccc(F)c2)s1`, the INHIBITION is 45.05%.
Regarding `COc1ccc(C(=O)C2CCCN(c3cc(N)ncn3)C2)c(C)c1` (stereo not drawn), the INHIBITION was 16.32%.
For the compound `CCc1ncc(C(=O)NCCNC(=O)Cc2ccc(F)cc2)s1`, the INHIBITION is reported as 61.99%.
For `COC1[C@@H]2CC[C@H]1CN(c1nc(C)nc3ccsc13)C2` (stereo partly drawn), the INHIBITION turned out to be -67.34%.
The result for `Cc1ccc(CN2CCOC3(CCN(C(=O)C4CCOC4)CC3)C2)cc1` (stereo not drawn) reads 69.37%; that for `CCCN(C)S(=O)(=O)NC(=O)c1ccc(CC)o1`, 13.28%; that for `CCN(CC1CCOC1)C(=O)c1ccn(-c2ccc(OC)cc2)n1` (stereo not drawn), -8.85%.
`Cc1cnc(CN2C[C@H]3CC(Oc4ccccc4)C[C@H]3C2)cn1` (stereo partly drawn): the INHIBITION is recorded as 25.06%.
Turning to `CC(NC1CCSCC1)c1ccccc1-n1cccn1` (stereo not drawn), the INHIBITION is recorded as 27.52%.
As to `COCCc1ncc(CN2C[C@@H](C(=O)O)[C@H](C(C)C)C2)cn1`, the INHIBITION is -59.6%.
Regarding `NC(=O)C1CN(C(=O)NCC2(c3ccc(F)cc3)CCC2)CCO1` (stereo not drawn), the INHIBITION is given as -14.79%.
As for `CC(=O)N1CCC2(CC1)CN(C(=O)c1cccc3[nH]ccc13)C2`, the figure is 57.92%.
Turning to `CCc1cc(CN2C[C@@H]3CC[C@H]2CN(C2Cc4ccccc4C2)C3)on1`, the INHIBITION is given as 36.79%.
In the case of `Cc1cnc(N)c(C(=O)C2CCN(C(=O)C3CCC3)CC2)c1`, the INHIBITION was found to be 61.16%.
The result for `O=C(C1CC1)N1CCN2C[C@H](c3ccccc3)[C@@H](CO)[C@H]2C1` reads 7.41%.
The result for `Cc1cc(CN2CCC(CNC(=O)c3ccc4[nH]cnc4c3)C2)[nH]n1` (stereo not drawn) reads -48.91%; that for `Cc1ccc(NC2CCN(C(=O)CC3CCCO3)CC2)nn1` (stereo not drawn), -3.38%; that for `O=C(Nc1cccnc1)c1nn(C2CCS(=O)(=O)C2)c2c1CCCC2` (stereo not drawn), -0.14%.
Regarding `CCOc1cccc(CCNC(=O)Cc2ccccc2O)n1`, the INHIBITION is listed as 76.82%.
Take `COCCn1/c(=N\C(=O)CN(C)S(C)(=O)=O)sc2cc(OC)ccc21`: the INHIBITION is on record as 11.87%.
With `CC(=O)c1cccc(OCC(=O)NS(=O)(=O)c2ccc(C)s2)c1`, the INHIBITION turned out to be -36.13%.
On to `c1cc(-c2noc(C3CCC3)n2)cc(N2CCCCC2)n1`, for which the INHIBITION is on record as -23.44%.
Consider `CC(C)CCn1ccc(NC(=O)N2CCCC2CN2CCOCC2)n1` (stereo not drawn), for which the INHIBITION is recorded as -39.07%.
In the case of `Cc1nnc(CSc2ccccn2)o1`, the INHIBITION is recorded as -43.6%.
Consider `C[C@H](O)CNc1cc(-c2ccncc2)ncn1`, for which the INHIBITION is reported as -29.38%.
`CCOC(=O)[C@]12CCCN(Cc3nccs3)C[C@H]1CN(C(C)C)C2`: the INHIBITION stood at 34.47%.
As to `COCCS(=O)(=O)c1ncc(CN(C)C)n1Cc1ccccc1`, the INHIBITION stood at 29.41%.
In the case of `CN(C)C[C@@H]1CN(C2CCN(c3ccc(Cl)cc3)CC2)C[C@@H]1CO`, the INHIBITION was 63.46%.
As for `O=C(CSc1nnc(N2CCOCC2)s1)NCc1cccs1`, the figure is 44.98%.
Turning to `CCc1n[nH]c(C(=O)N2CCCC3(CN(C)C(=O)O3)C2)c1C` (stereo not drawn), the INHIBITION amounted to 51.9%.
As to `O=S(=O)(NCC1(c2cccs2)CCOCC1)c1ccc2c(c1)OCCO2`, the INHIBITION is given as -12.08%.
With `Cc1ccnc(N2Cc3cnn(Cc4ccc(F)cc4)c3C2)n1`, the INHIBITION turned out to be -38.09%.
Regarding `C1CCC(c2nn3c(C4CCCO4)nnc3s2)C1` (stereo not drawn), the INHIBITION was 79.8%.
As for `Cc1cccc(CN2Cc3[nH]nc(COCC4CC4)c3C2)n1`, the figure is -4.06%; as for `Cc1noc(C(C)N2CCN(CCn3ccccc3=O)CC2)n1` (stereo not drawn), 25.78%.
